# From ChEMBL document CHEMBL1961873, “Compounds: GSK PKIS; Assays: Nanosyn kinase panel” (2012)
# Experiments:
# [1] = biological target: T1, Serine/threonine-protein kinase D2 (Homo sapiens) (UniProt Q9BZL6); settings: at 1 µM;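 further: mean value of PRKD2 inhibition, from the GSK PKIS screening panel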
# T1 sequence (whole entry): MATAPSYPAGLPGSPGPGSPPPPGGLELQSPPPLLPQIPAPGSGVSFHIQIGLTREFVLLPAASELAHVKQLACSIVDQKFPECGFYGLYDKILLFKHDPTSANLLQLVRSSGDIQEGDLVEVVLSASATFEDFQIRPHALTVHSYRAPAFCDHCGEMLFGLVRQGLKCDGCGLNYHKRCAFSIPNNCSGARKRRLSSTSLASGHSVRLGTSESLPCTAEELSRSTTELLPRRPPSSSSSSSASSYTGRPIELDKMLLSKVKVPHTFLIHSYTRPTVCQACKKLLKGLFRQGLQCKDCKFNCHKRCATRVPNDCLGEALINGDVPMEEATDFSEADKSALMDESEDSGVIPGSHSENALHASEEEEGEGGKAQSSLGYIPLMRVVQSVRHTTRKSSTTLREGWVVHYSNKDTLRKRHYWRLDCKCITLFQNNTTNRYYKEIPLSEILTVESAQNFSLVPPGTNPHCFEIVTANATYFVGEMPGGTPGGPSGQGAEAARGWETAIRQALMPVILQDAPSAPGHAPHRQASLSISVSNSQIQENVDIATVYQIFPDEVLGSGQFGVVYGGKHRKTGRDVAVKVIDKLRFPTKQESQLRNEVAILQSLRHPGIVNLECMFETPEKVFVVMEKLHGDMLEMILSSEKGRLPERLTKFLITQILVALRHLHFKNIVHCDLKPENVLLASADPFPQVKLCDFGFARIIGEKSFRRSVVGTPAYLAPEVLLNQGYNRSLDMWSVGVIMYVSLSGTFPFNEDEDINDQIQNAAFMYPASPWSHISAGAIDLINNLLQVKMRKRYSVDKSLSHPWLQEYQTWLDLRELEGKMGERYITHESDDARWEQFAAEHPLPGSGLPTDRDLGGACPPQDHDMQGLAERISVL
# [2] = biological target: T2, Serine/threonine-protein kinase D3 (Homo sapiens) (UniProt O94806); settings: at 0.1 µM
# T2 sequence (whole entry): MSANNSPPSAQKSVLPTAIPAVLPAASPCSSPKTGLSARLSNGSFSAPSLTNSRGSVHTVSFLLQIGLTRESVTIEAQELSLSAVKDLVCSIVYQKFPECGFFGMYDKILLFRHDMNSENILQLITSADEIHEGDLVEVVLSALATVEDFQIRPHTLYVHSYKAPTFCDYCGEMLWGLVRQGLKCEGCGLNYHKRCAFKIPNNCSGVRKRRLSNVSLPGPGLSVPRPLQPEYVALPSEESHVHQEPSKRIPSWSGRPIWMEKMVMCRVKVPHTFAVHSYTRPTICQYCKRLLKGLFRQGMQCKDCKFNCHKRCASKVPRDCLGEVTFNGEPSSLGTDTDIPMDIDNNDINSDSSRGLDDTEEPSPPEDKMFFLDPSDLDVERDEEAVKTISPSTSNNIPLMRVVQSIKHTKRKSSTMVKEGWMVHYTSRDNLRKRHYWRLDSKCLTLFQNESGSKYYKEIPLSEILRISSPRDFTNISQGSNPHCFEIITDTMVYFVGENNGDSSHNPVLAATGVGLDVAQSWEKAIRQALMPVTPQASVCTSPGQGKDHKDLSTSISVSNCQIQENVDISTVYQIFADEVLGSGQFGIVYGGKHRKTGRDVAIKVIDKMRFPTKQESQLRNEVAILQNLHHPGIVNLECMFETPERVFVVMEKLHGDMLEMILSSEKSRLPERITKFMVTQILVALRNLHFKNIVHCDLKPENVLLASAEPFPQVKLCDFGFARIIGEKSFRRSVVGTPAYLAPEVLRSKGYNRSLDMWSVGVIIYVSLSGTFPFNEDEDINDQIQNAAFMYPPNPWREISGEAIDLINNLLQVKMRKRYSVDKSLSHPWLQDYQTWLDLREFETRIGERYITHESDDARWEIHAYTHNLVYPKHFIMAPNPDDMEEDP
# [3] = biological target: T2, Serine/threonine-protein kinase D3 (Homo sapiens); settings: at 1 µM
# [4] = biological target: T3, cGMP-dependent protein kinase 1 (Homo sapiens) (UniProt Q13976); settings: at 0.1 µM
# T3 sequence (whole entry): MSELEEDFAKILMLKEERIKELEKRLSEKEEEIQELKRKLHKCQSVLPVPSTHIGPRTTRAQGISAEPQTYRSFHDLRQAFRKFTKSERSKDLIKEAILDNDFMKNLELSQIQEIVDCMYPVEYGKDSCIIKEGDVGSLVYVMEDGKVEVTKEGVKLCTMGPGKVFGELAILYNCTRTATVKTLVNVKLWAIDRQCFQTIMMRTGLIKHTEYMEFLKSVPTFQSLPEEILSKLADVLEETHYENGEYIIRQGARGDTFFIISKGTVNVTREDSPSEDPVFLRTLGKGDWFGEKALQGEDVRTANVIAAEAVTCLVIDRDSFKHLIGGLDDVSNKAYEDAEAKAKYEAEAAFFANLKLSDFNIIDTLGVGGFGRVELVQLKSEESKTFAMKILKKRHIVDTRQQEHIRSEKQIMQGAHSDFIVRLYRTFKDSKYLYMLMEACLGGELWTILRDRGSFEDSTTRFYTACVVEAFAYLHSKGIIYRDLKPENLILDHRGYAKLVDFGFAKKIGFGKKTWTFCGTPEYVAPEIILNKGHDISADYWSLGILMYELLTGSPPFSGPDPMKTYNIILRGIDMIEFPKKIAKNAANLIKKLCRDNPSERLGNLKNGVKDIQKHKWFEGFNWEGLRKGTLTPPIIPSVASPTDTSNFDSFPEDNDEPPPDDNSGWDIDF
# [5] = biological target: T3, cGMP-dependent protein kinase 1 (Homo sapiens); settings: at 1 µM
# [6] = biological target: T4, cGMP-dependent protein kinase 2 (Homo sapiens) (UniProt Q13237); settings: at 0.1 µM
# T4 sequence (whole entry): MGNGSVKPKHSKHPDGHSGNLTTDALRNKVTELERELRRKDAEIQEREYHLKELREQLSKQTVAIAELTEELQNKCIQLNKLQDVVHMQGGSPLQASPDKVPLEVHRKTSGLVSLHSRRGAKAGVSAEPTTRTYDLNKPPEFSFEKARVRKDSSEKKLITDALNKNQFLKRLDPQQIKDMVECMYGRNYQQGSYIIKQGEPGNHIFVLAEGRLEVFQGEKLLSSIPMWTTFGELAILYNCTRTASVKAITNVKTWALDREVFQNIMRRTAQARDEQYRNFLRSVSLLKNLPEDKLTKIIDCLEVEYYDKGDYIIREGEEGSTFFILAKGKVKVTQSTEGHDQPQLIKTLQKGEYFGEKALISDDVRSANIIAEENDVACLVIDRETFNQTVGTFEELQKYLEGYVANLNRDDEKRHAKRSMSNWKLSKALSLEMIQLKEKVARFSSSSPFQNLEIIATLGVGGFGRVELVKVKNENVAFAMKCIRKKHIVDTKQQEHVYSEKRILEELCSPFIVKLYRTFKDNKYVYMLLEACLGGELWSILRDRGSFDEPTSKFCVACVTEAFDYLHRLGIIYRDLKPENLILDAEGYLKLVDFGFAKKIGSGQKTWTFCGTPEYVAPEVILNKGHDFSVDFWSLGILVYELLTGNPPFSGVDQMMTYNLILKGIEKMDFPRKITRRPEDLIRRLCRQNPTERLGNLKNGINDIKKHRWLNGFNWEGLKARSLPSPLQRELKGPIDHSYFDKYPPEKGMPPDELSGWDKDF
# [7] = biological target: T4, cGMP-dependent protein kinase 2 (Homo sapiens); settings: at 1 µM
# [8] = biological target: T5, cAMP-dependent protein kinase catalytic subunit PRKX (Homo sapiens) (UniProt P51817); settings: at 0.1 µM
# T5 sequence (whole entry): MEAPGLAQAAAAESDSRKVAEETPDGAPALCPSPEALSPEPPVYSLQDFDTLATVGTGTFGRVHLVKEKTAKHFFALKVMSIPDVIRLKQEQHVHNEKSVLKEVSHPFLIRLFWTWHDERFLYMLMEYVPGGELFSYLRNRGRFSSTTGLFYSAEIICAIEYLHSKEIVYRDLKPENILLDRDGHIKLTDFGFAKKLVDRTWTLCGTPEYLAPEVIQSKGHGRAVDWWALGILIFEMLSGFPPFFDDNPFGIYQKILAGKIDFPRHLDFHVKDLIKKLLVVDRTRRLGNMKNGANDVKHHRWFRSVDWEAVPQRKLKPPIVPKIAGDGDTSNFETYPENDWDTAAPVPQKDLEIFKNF
# [9] = biological target: T5, cAMP-dependent protein kinase catalytic subunit PRKX (Homo sapiens); settings: at 1 µM
# [10] = biological target: Rho-associated protein kinase 1 (Homo sapiens) (UniProt Q13464); settings: at 0.1 µM
# Sequence of Rho-associated protein kinase 1 (Homo sapiens) (Q13464 2-1354 limits assumed): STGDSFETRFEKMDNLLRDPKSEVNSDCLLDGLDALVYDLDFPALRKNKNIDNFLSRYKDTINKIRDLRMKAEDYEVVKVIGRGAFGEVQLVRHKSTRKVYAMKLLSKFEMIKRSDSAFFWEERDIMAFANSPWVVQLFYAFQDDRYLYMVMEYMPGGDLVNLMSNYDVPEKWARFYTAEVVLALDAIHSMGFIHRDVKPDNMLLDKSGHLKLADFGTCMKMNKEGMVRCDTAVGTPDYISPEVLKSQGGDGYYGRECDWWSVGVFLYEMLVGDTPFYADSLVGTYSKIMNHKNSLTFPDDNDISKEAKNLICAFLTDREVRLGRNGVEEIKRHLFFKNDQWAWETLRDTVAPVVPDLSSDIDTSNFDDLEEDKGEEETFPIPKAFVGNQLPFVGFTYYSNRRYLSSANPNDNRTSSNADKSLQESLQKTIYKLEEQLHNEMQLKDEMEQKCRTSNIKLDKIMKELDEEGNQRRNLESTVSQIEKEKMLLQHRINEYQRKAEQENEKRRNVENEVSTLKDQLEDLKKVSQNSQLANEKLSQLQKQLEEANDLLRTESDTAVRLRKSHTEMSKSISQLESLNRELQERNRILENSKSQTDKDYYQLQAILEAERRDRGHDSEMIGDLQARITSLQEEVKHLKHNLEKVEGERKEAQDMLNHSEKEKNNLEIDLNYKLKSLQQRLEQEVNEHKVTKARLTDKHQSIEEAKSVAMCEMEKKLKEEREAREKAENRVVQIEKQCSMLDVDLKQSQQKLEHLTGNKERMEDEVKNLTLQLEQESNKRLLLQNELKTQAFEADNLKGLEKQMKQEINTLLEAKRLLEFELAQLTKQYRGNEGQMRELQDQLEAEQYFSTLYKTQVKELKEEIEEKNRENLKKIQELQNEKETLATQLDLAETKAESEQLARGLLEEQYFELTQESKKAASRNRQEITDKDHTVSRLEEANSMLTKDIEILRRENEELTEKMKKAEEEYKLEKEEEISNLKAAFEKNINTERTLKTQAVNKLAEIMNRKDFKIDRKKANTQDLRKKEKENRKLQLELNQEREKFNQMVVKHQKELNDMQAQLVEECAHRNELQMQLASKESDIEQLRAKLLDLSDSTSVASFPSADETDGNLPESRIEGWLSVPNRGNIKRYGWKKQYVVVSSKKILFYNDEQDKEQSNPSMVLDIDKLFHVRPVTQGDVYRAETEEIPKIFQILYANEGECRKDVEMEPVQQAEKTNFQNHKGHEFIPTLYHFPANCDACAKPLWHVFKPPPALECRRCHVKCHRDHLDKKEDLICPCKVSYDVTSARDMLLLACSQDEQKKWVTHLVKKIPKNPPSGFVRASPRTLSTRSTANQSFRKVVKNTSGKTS
# [11] = biological target: Rho-associated protein kinase 1 (Homo sapiens) (UniProt Q13464); settings: at 1 µM
# [12] = biological target: Rho-associated protein kinase 2 (Homo sapiens) (UniProt O75116); settings: at 0.1 µM
# Sequence of Rho-associated protein kinase 2 (Homo sapiens) (O75116 whole entry, looked up): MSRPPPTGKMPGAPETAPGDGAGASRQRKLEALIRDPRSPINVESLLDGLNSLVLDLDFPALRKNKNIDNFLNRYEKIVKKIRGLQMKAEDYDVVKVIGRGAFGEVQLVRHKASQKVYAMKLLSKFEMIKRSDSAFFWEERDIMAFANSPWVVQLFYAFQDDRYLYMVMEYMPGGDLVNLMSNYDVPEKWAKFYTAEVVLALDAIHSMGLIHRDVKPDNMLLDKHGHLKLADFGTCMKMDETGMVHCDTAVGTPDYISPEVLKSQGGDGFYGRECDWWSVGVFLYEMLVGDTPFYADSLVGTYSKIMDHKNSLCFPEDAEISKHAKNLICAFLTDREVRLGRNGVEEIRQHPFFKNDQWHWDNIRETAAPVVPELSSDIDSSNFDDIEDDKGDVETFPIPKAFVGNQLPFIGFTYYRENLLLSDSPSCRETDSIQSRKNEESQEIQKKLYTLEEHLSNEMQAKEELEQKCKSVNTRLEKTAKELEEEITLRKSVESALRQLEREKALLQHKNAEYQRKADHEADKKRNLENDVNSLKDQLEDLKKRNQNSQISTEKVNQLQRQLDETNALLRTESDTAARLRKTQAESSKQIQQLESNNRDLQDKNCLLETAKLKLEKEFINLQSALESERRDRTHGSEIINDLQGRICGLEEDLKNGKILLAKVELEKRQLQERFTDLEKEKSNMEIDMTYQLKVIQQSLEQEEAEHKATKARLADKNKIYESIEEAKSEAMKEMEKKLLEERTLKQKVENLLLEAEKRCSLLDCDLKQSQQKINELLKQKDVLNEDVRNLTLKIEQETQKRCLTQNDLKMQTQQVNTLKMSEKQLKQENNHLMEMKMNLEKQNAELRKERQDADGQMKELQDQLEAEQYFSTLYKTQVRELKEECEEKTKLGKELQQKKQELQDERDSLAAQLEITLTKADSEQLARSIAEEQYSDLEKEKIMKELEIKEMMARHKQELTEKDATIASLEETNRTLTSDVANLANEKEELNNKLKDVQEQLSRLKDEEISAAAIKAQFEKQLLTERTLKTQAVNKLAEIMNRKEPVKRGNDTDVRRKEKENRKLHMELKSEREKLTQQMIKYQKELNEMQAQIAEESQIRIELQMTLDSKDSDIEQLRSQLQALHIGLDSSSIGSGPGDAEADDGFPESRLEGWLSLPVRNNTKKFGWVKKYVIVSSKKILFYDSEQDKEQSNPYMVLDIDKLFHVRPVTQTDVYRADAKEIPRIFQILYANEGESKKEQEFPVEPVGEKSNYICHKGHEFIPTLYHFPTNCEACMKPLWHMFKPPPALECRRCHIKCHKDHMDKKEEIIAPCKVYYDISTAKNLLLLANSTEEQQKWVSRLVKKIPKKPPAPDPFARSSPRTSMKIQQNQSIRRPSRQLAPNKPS
# [13] = biological target: Rho-associated protein kinase 2 (Homo sapiens) (UniProt O75116); settings: at 1 µM
# [14] = biological target: Ribosomal protein S6 kinase alpha-1 (Homo sapiens) (UniProt Q15418); settings: at 0.1 µM
# [15] = biological target: Ribosomal protein S6 kinase alpha-1 (Homo sapiens) (UniProt Q15418); settings: at 1 µM
# [16] = biological target: Ribosomal protein S6 kinase alpha-3 (Homo sapiens) (UniProt P51812); settings: at 0.1 µM
# Sequence of Ribosomal protein S6 kinase alpha-3 (Homo sapiens) (P51812 whole entry): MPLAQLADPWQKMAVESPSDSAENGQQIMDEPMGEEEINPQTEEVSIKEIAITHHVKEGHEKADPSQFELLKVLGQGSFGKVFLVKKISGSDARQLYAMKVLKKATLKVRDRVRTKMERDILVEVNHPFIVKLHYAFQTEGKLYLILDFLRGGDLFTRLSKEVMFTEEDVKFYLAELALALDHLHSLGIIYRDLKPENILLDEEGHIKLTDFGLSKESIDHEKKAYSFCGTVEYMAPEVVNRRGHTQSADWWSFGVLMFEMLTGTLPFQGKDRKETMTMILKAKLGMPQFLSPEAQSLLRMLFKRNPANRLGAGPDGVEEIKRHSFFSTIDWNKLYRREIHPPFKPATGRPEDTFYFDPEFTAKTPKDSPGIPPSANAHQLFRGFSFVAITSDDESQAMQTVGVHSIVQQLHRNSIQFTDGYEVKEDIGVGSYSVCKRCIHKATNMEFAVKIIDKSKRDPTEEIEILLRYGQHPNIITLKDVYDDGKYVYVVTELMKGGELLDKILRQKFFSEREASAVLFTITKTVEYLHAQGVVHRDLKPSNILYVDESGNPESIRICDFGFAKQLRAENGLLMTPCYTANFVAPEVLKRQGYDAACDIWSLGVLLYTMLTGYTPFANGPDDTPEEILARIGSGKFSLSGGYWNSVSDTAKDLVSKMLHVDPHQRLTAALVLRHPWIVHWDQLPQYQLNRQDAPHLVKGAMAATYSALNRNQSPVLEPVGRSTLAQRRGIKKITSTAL
# [17] = biological target: Ribosomal protein S6 kinase alpha-3 (Homo sapiens) (UniProt P51812); settings: at 1 µM
# [18] = biological target: Ribosomal protein S6 kinase alpha-2 (Homo sapiens) (UniProt Q15349); settings: at 0.1 µM
# Sequence of Ribosomal protein S6 kinase alpha-2 (Homo sapiens) (Q15349 whole entry): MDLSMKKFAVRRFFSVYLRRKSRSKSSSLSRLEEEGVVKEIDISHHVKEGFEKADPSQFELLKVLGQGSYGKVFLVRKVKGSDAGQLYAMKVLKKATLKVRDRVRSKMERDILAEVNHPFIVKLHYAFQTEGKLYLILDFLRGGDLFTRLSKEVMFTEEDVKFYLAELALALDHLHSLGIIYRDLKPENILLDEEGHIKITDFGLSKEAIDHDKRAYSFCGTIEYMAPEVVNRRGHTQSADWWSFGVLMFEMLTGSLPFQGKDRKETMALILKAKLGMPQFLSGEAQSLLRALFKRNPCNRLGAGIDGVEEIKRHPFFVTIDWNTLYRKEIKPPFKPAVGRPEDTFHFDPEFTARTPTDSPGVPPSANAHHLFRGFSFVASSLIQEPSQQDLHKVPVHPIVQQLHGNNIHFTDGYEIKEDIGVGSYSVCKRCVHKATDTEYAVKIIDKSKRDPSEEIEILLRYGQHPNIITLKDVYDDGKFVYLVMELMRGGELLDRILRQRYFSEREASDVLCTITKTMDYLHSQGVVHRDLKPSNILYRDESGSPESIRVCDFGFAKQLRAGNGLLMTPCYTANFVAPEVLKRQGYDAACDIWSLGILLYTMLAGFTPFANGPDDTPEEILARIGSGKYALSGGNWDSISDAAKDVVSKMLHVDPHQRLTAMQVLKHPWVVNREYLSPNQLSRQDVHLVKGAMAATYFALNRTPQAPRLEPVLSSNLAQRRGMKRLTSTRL
# [19] = biological target: Ribosomal protein S6 kinase alpha-2 (Homo sapiens) (UniProt Q15349); settings: at 1 µM
# [20] = biological target: Ribosomal protein S6 kinase alpha-6 (Homo sapiens) (UniProt Q9UK32); settings: at 0.1 µM;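 further: reported value is the mean inhibition of RSK4, from the GSK PKIS kinase inhibitor screen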
# Sequence of Ribosomal protein S6 kinase alpha-6 (Homo sapiens) (Q9UK32 whole entry): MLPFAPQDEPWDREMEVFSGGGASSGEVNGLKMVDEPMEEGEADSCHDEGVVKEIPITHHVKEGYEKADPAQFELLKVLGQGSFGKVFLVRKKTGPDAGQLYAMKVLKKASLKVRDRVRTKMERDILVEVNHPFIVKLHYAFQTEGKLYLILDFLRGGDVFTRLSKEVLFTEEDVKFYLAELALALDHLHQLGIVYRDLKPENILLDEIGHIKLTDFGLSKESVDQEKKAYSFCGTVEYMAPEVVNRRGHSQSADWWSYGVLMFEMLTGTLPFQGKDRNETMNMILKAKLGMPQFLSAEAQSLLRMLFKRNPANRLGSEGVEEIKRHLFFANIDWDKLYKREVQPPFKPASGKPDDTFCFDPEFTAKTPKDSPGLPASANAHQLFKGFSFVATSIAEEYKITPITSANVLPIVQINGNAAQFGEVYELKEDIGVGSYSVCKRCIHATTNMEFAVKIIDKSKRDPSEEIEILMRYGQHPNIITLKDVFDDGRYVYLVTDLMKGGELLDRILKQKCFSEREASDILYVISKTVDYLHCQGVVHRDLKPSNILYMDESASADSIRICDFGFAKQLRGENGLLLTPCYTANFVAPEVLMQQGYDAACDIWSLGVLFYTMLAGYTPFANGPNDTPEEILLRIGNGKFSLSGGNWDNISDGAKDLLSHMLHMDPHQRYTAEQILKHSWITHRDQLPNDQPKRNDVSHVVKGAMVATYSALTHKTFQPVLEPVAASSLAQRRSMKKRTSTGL
smiles,measurement,setting,value
COc1c(C(N)=O)cc(-c2ccc(Cl)cc2)cc1-c1ccc(S(N)(=O)=O)cc1,inhibition,[1],1.99%
same,inhibition,[2],4.57%
same,inhibition,[3],4.42%
same,inhibition,[4],4.35%
same,inhibition,[5],9.49%
same,inhibition,[6],3.98%
same,inhibition,[7],8.49%
same,inhibition,[8],1.69%
same,inhibition,[9],3.72%
same,inhibition,[10],2.98%
same,inhibition,[11],3.19%
same,inhibition,[12],2.99%
same,inhibition,[13],5.06%
same,inhibition,[14],1.96%
same,inhibition,[15],2.12%
same,inhibition,[16],1.72%
same,inhibition,[17],2.53%
same,inhibition,[18],2.4%
same,inhibition,[19],2.98%
same,inhibition,[20],2.25%
CCS(=O)(=O)c1ccc(OC)c(Nc2ncc(-c3cccc(F)c3)o2)c1,inhibition,[1],3.8%
same,inhibition,[2],4.67%
same,inhibition,[3],4.73%
same,inhibition,[4],4.88%
same,inhibition,[5],8.02%
same,inhibition,[6],3.78%
same,inhibition,[7],6.47%
same,inhibition,[8],3.37%
same,inhibition,[9],2.6%
same,inhibition,[10],2.49%
same,inhibition,[11],2.95%
same,inhibition,[12],3.63%
same,inhibition,[13],3.95%
same,inhibition,[14],2.84%
same,inhibition,[15],6.08%
same,inhibition,[16],1.12%
same,inhibition,[17],13.6%
same,inhibition,[18],4.07%
same,inhibition,[19],5.22%
same,inhibition,[20],2.2%
NC(=O)c1ccc2c(-c3ccnc(NCCCO)n3)c(-c3ccc(F)cc3)nn2c1,inhibition,[1],32.7%
same,inhibition,[2],7.38%
same,inhibition,[3],28.4%
same,inhibition,[4],3.77%
same,inhibition,[5],5.16%
same,inhibition,[6],1.84%
same,inhibition,[7],3.89%
same,inhibition,[8],1.77%
same,inhibition,[9],1.05%
same,inhibition,[10],1.85%
same,inhibition,[11],1.92%
same,inhibition,[12],3.55%
same,inhibition,[13],5.31%
same,inhibition,[14],3.69%
same,inhibition,[15],1.7%
same,inhibition,[16],0.96%
same,inhibition,[17],1.23%
same,inhibition,[18],2.66%
same,inhibition,[19],3.1%
same,inhibition,[20],2.24%
